SMILES strings stand for the structures. About 83,000 compounds went through this panel and 20% of them were active in at least one assay; those are over-represented in the sample as a whole.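 Testing used 96-well plates and a 48-hour single-concentration exposure. Example: -40 means 40% of the starting cells died.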 Unmarked numbers belong to inactive results. Activity calls are given as the source filed them.

In this test the test system is KM12 colon. The experiment in a line: NCI-60 one-dose screen, 48 h (100 = growth as untreated, 0 = no growth, -100 = all killed). The following applies: 10 µM. On the procedure:
Growth inhibition of the KM12 human tumor cell line is measured as a screen for anti-cancer activity. Cells are grown in 96 well plates and exposed to the test compound for 48 hours. Compounds are tested at a single concentration, which is 10^-5 M for most compounds. The reported endpoint is percent growth (GI% or GIPRCNT), where numbers from 0 - 100% represent growth inhibition, and numbers from -100% - 0 represent cell death. For example, a value of 40 represents 60% growth inhibition. A value of 0 means no net growth occurred over the course of the experiment. A value of -40 indicates 40% of cells at the beginning of the experiment died by the end of the experiment. A value of -100 means all cells are dead at the end of the experiment.
NCI-60 Human Tumor Cell Lines Screen was performed using the standard one-dose NCI protocol, which is described in more detail at https://dtp.cancer.gov/discovery_development/nci-60/default.htm.
Compounds with GIPRCNT values below 10 were considered active. Activity score was based on GIPRCNT using the following formula: […]
Score is 0 for GIPRCNT values of 100 or above, 50 for GIPRCNT values of 0, and 100 for GIPRCNT values of -100.
For `Cc1nn(-c2ccccc2)c2ncn(CC(=O)N/N=C/c3c[nH]c4ccccc34)c(=O)c12`, the growth was 92.4%.

For `COC[C@@H](CC(C)C)N=C1N/C(=C\c2ccc3ncsc3c2)C(=O)N1C`, the growth was 9.52% (active).

As for `N#Cc1ccc(-c2nn(-c3ccc(C(=O)O)cc3)cc2CNc2ccc(Oc3ccccc3)cc2)cc1`, the growth is 16.3%.

On to `O=C(CNc1nc(-c2ccccc2)cs1)Nc1ccc([N+](=O)[O-])cc1`, for which the growth was 36.7%.

As for `Cc1noc2c(Cc3ccccc3)nn(CC(=O)N/N=C/c3ccc(Cl)cc3)c(=O)c12`, the growth is 72.6%.

For the compound `COc1ccc(/C=C/C(=O)c2ccc(S(=O)(=O)NCCNc3nc(Nc4ccc(F)cc4)nc(N(C)C)n3)cc2)cc1`, the growth is -26.1% (active).

Regarding `CN(CCO)c1oc(-c2ccccc2)nc1[P+](c1ccccc1)(c1ccccc1)c1ccccc1`, the growth was -39.4% (active).

As to `CC(=O)Nc1ccc(-c2cn(-c3cccc(C(=O)Nc4ccc(F)c(C(F)(F)F)c4)c3)nn2)cn1`, the growth was 28.4%.

`Cc1cccc(-c2nc(Nc3ccccc3C(=O)O)c3ccccc3n2)c1`: the growth is 30%.

Turning to `Cc1ccc(S(=O)(=O)c2nc(-c3ccccc3)oc2S(=O)(=O)CC(=O)N2CCCC2)cc1`, the growth was 40.8%.

For the compound `O=c1cc(-c2ccccc2)oc2cc(OCCCCNCc3ccccc3)cc(O)c12`, the growth is 23.8%.

For `O=C(Nc1ccccc1)Nc1nc2ccccc2s1`, the growth was 90.1%.

For the compound `Cc1cc(=O)oc2cc(OCCCCOc3ccc(/C=C/C(=O)Nc4ccccc4[N+](=O)[O-])cc3)ccc12`, the growth is 109%.

As for `O=[N+]([O-])c1ccc(-c2nc(-c3ccccc3)c(-c3ccccc3)n2-c2ccc(S(=O)(=O)Nc3ncccn3)cc2)cc1`, the growth was 30.8%.

Consider `O=C(CSc1nnc(-c2c[nH]c3ccccc23)n1-c1ccccc1)Nc1ccc(C(=O)/C=C/c2cccc([N+](=O)[O-])c2)cc1`, for which the growth is 88.7%.

Take `CCCn1c(=O)c2[nH]c(-c3ccc(OCc4nc5ccc(C(F)(F)F)cc5[nH]4)cc3)nc2n(CCC)c1=O`: the growth is 55.5%.

Regarding `COc1ccccc1[C@H]1C(C(=O)c2ccc(Cl)cc2)C2(N[C@@H]1c1ccccc1)C(=O)Nc1ccc(Cl)cc12` (stereo not given in full), the growth is 9.71% (active).

Regarding `COc1ccc(N2N=C(c3ccc4c(c3)OCCO4)CC2c2cccc(NC(=O)CCCNS(=O)(=O)c3ccc(F)cc3)c2)cc1` (stereo not given), the growth was -92.8% (active).

In the case of `O=C(NO)c1ccc(-c2nc3ccc4[nH]ncc4c3c3c2CCCC3)cc1`, the growth is -28.3% (active).

As to `C=C[C@H]1[C@H](O[C@@H]2OC(CO)[C@@H](O)[C@H](O)C2OC(=O)c2c(O)cc(O)cc2-c2cccc(O)c2)OC=C2C(=O)OCC[C@H]21` (stereo not given in full), the growth was 103%.

Consider `CCOc1ccc2ncc(C#Cc3cncc(C(=O)Nc4ccc(CN5CCN(C)CC5)c(C(F)(F)F)c4)c3)n2n1`, for which the growth is -91.1% (active).

Take `O=C1NC(=NC23CC4CC(CC(C4)C2)C3)N/C1=C\c1ccc2ncsc2c1`: the growth was 2.26% (active).

Consider `COc1ccc(-c2cc(-c3cc(C(=O)c4ccc(Br)cc4)n4ccc(C)cc34)nc(N)c2C#N)cc1`, for which the growth was 82.1%.

`CO[C@@H]1CSS[C@H]1Cn1nc(-c2ccc(Oc3ccccc3)cc2)c2c(N)ncnc21`: the growth was 60%.

On to `N#Cc1ccc(NC(=O)CSc2ccc(-c3ccc(Br)cc3)nn2)cc1`, for which the growth was 76.7%.

Regarding `O=C1Nc2cc(Cl)ccc2/C1=C/c1cccc(OCc2ccc(Br)cc2F)c1`, the growth was 1.67% (active).

Consider `N#Cc1c(Cl)nc(SCc2ccc(F)cc2)nc1-c1ccc(F)cc1`, for which the growth was 91.6%.

Take `CCCCCCCCCCCCCCCCCCCC(=O)NCCc1c[nH]c2ccc(OC(=O)NOCCOCCOCCOCCOCCOCCOCCOCCOCCOCCOCCOCCOCCOCCOCCOCCOCCOCCOCCOCCOCCOCCOC)cc12`: the growth is 14.9%.

On to `C=C1CCC2C3(C)COC(c4ccccc4F)OC3CCC2(C)C1C/C=C1/C(=O)OCC1O` (stereo not given), for which the growth is -82.3% (active).

With `CC(=O)Nc1ccc(-n2cnc3cc(-c4ccc(O)cc4)ccc32)cc1C`, the growth is 22.1%.

Turning to `CCOC(=O)C1=C(N)N(c2ccc(Cl)cc2)C2=C(C(=O)CC(C)(C)C2)C1c1ccc(N2CCOCC2)cc1` (stereo not given), the growth was 107%.

For `COc1cc2c(cc1OC)CN(CCCCOc1cc(O)c3c(=O)cc(-c4ccccc4)oc3c1)CC2`, the growth is 80.1%.

For `O=C(Nc1cccc([N+](=O)[O-])c1)Nc1cccc([N+](=O)[O-])c1`, the growth is 70.6%.

In the case of `O=c1[nH]n(C(=S)N/N=C/c2ccc(F)cc2)c(=O)c2ccccc12`, the growth is 36.2%.

For the compound `COc1cc(C2CC(c3ccc(C)cc3)=Nc3c(N)nc(N)nc3N2)ccc1Oc1nc(Nc2ccc(F)cc2)nc(N(C)C)n1` (stereo not given), the growth was 52%.

`NS(=O)(=O)c1ccc(NC(=O)CSc2ccc(-c3ccccc3)nn2)c(Br)c1`: the growth is 85.3%.

As to `C=C1CCC2C3(C)COC(c4cc(F)cc(F)c4)OC3CCC2(C)C1C/C=C1/C(=O)OCC1O` (stereo not given), the growth is -77.9% (active).

Consider `Cc1ccc(-c2ccc(SCC(=O)Nc3ccc(S(N)(=O)=O)cc3Br)nn2)cc1`, for which the growth is 38.3%.

In the case of `COc1cccc(-c2ccc(/C=N/NC(=O)c3[nH]c4ccc(Br)cc4c3-c3ccccc3)o2)c1`, the growth was 10.8%.

For `COc1ccc2[nH]c(O)c(N=NC(=O)COc3ccc(NC(=O)Nc4ccc(Cl)c(Cl)c4)cc3)c2c1`, the growth is -31% (active).
